PubChem BioAssay (NCATS)
Inconclusive results are not listed. A call without a number means that no potency is given here. Active and inactive are the calls of the source. Calls follow the shape of the dose curve; as a rule, active = well fitted inhibition curve with a large enough effect; inconclusive = small, poorly fitted or top-dose-only effect; inactive = flat fitted curve, though single readings scatter.

Test system: PC49
Test: qHTS profiling for inhibitors of Plasmodium falciparum proliferation (AID 504749); also: nearly all actives have a fitted effect of over 60% in size
Conditions: P. falciparum in erythrocytes, SYBR Green DNA, 72 h; series mostly up to 28.7 µM
Method in brief: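 Each compound contacts P. falciparum-infected red blood cells for 72 h at 37 C; lysis buffer (Tris, EDTA, saponin, Triton X, SYBR Green I) is added and fluorescence measured next morning; values normalized to controls.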
Potency is read from the fitted curve at half-maximal effect.

Compound	Potency
O=C(O)CCCCC(=O)O	inactive
CCOC(=O)n1ccn(C)c1=S	inactive
COc1cc(NS(C)(=O)=O)ccc1Nc1c2ccccc2nc2ccccc12	3.16 µM (active)
C[C@]12CC[C@@H]3c4ccc(O)cc4CC[C@H]3[C@@H]1CC[C@@H]2O	inactive
NCCC(O)(P(=O)(O)O)P(=O)(O)O	inactive
CCN1CCC[C@H]1CNC(=O)c1c(OC)ccc(Br)c1OC	inactive
CCN1CCN(c2cc3c(cc2F)c(=O)c(C(=O)O)cn3C2CC2)CC1	inactive
CN1C2CCC1CC(OC(=O)c1c[nH]c3ccccc13)C2 (stereo not given)	inactive
CO/N=C1\CN(c2nc3c(cc2F)c(=O)c(C(=O)O)cn3C2CC2)CC1CN (stereo not given)	inactive
Oc1c(Cl)cc(Cl)cc1Sc1cc(Cl)cc(Cl)c1O	inactive
CC(=O)Oc1ccc(C(=C2CCCCC2)c2ccc(OC(C)=O)cc2)cc1	inactive
CC(=O)OCC(=O)NCCCOc1cccc(CN2CCCCC2)c1	inactive
CCOC(=O)/C=C(C)/C=C/C=C(C)/C=C/c1c(C)cc(OC)c(C)c1C	inactive
CCN(CC)C(=O)N1CCN(C)CC1	inactive
Nc1ccc(/C=C/c2ccc(N)cc2S(=O)(=O)O)c(S(=O)(=O)O)c1	inactive
CCN1CCCC1=O	inactive
Cc1c(F)c(N2CCNC(C)C2)cc2c1c(=O)c(C(=O)O)cn2C1CC1 (stereo not given)	inactive
CC(C)(Oc1ccc(Cl)cc1)C(=O)O	inactive

Compound	Potency
CCCCC1=NC2(CCCC2)C(=O)N1Cc1ccc(-c2ccccc2-c2nn[nH]n2)cc1	inactive
CCCCCCCCCCCCCCCCOP(=O)([O-])OCC[N+](C)(C)C	inactive
C#C[C@]1(OC(C)=O)CC[C@H]2[C@@H]3CCC4=C[C@@H](OC(C)=O)CC[C@@H]4[C@H]3CC[C@@]21C	inactive
CCCn1c(=O)[nH]c(=O)c2[nH]cnc21	inactive
CC(O)C(=O)O (stereo not given)	inactive
CCCCc1nc(Cl)c(CO)n1Cc1ccc(-c2ccccc2-c2nn[nH]n2)cc1	inactive
O=C(OCCOCCO)c1ccccc1Nc1cccc(C(F)(F)F)c1	inactive
Cc1cccn2c(=O)c(-c3nnn[nH]3)cnc12	inactive
NCCc1ccn[nH]1	inactive
O=C1OC(c2ccc(O)cc2)(c2ccc(O)cc2)c2ccccc21	inactive
CN1C(CCl)Nc2cc(Cl)c(S(N)(=O)=O)cc2S1(=O)=O (stereo not given)	inactive
COc1cc(C(=S)N2CCOCC2)cc(OC)c1OC	inactive
C[C@H]1[C@H](NC(=O)/C(=N/OC(C)(C)C(=O)O)c2csc(N)n2)C(=O)N1S(=O)(=O)O (stereo in doubt)	inactive
NCCCC[C@H](N[C@@H](CCc1ccccc1)C(=O)O)C(=O)N1CCC[C@H]1C(=O)O	inactive
CC(C)(CO)[C@@H](O)C(=O)NCCCO	inactive
Cc1ccnc(NS(=O)(=O)c2ccc(N)cc2)n1	inactive
Nc1ccc(C(=O)O)cc1	inactive
